About 8,800 targets were measured; listed, in parts, are those with a hit and a random draw of the rest. About 0.5% of all pairs of compound and target were hits. Values without a mark were called inactive.
The targets below were run with CN1CCN(c2nc(C3=C(c4c[nH]c5ccccc45)C(=O)NC3=O)c3ccccc3n2)CC1 [sotrastaurin] (assay: log2 fold change, soluble protein after heating vs DMSO (PISA); higher = thermal stabilisation; K562 lysate, 10 uM; active = over 0.2 and 3.5 SD of the protein, either way, in both replicates (recomputed)).
In short: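 Following dounce homogenisation of K562 pellets in PBS pH 7.4 with 1 mM MgCl2, crude extract at 1 mg/mL protein was incubated for 30 min with 10 μM compound. Aliquots were then heated for 3 min over 48°C-58°C and pooled, NP-40 was added to 0.5% at 4°C, and soluble protein was recovered as the supernatant at 21,000xg for 90 min. Channel-sum-equalised TMTpro 16plex LC-MS/MS quantified this protein. Each value, from duplicates, is a log-two fold change in thermal stability relative to solvent controls.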

UniProt Q9Y448, sequence (Q9Y448 whole entry, looked up): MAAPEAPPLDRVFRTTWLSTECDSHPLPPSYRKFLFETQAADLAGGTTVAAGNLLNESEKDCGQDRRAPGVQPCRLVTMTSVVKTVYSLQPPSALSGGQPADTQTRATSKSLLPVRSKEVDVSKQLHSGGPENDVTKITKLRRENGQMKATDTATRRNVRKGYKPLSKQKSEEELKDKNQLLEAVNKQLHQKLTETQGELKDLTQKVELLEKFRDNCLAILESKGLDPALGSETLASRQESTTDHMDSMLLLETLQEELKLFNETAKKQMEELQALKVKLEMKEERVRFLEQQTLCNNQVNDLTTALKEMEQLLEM
UniProt Q9NSK0, sequence (Q9NSK0 whole entry, looked up): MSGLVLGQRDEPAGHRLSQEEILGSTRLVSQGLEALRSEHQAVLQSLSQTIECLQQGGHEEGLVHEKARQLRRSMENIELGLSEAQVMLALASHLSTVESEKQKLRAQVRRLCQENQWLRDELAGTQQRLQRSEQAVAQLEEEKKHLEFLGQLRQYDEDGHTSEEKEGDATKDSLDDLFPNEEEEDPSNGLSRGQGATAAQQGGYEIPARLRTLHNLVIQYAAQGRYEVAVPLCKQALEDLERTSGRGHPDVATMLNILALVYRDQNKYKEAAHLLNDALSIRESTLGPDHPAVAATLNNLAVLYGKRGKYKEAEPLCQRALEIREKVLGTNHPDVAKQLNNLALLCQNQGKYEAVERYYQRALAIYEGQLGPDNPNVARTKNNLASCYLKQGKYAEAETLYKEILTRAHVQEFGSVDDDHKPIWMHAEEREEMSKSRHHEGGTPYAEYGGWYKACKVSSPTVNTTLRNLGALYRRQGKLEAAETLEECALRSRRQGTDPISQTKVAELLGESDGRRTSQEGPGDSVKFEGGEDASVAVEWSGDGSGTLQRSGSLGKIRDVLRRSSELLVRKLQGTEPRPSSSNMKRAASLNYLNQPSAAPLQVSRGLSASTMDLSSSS
UniProt Q16539, sequence (Q16539 whole entry, looked up): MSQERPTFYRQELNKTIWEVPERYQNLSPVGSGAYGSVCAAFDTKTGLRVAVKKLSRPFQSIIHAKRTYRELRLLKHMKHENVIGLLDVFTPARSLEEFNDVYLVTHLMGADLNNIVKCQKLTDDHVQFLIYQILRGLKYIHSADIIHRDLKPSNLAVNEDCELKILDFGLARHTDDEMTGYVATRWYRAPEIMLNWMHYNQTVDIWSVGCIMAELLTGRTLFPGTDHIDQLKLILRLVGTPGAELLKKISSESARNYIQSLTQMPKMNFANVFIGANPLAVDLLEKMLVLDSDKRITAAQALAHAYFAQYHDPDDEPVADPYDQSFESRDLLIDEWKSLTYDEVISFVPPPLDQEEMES
UniProt Q96T76, sequence (Q96T76 whole entry, looked up): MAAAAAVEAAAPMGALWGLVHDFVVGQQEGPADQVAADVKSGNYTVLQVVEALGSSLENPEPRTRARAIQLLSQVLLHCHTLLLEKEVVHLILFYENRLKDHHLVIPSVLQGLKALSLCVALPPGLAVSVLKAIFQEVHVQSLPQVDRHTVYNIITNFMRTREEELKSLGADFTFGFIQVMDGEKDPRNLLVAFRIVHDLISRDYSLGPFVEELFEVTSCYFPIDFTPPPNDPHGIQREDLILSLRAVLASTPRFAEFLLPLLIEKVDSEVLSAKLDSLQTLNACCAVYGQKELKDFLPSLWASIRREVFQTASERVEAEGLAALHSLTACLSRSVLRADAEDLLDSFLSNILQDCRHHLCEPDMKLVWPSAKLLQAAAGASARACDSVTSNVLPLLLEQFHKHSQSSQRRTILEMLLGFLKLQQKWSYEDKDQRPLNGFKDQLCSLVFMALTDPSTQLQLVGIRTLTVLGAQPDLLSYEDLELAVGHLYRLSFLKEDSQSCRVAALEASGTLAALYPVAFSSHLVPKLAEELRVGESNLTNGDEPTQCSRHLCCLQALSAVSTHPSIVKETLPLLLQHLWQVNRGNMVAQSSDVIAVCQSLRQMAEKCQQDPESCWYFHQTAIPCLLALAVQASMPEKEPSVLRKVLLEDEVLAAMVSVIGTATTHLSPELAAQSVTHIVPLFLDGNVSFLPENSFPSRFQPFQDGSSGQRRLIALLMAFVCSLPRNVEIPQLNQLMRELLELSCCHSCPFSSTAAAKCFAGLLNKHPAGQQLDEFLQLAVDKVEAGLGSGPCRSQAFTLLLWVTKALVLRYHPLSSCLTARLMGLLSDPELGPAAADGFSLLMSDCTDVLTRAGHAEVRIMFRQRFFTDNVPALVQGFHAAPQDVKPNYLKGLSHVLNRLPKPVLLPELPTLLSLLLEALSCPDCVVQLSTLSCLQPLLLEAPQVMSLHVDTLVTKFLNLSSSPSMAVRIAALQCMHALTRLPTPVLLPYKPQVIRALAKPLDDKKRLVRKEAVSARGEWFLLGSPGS
UniProt Q14739, sequence (Q14739 whole entry, looked up): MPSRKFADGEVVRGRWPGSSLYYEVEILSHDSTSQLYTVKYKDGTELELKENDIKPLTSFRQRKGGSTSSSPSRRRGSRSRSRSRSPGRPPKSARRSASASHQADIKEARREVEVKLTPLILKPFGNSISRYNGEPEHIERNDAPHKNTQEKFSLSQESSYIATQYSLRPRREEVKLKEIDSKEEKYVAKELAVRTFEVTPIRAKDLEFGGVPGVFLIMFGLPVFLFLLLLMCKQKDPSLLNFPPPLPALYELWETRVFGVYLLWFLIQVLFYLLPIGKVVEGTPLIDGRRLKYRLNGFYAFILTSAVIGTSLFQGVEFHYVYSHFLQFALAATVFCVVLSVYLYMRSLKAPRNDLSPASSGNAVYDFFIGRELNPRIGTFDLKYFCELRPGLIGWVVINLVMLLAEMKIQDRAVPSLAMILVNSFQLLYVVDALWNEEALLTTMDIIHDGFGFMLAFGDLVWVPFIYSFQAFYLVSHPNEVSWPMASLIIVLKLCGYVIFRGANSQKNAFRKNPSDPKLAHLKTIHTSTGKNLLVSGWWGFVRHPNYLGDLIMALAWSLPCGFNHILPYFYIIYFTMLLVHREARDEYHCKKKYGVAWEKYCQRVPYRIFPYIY
UniProt Q16644, sequence (Q16644 whole entry, looked up): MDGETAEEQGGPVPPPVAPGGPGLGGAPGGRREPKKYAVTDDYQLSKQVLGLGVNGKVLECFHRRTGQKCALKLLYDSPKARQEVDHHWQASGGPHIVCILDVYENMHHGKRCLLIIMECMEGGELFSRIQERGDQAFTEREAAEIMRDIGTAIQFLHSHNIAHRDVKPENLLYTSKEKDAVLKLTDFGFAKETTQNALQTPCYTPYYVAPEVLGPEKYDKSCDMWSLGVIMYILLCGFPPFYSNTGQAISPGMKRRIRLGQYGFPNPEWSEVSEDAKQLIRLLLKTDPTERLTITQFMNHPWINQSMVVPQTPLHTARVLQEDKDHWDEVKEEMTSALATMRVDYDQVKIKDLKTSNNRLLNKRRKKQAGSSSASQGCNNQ
UniProt Q99661, sequence (Q99661 whole entry, looked up): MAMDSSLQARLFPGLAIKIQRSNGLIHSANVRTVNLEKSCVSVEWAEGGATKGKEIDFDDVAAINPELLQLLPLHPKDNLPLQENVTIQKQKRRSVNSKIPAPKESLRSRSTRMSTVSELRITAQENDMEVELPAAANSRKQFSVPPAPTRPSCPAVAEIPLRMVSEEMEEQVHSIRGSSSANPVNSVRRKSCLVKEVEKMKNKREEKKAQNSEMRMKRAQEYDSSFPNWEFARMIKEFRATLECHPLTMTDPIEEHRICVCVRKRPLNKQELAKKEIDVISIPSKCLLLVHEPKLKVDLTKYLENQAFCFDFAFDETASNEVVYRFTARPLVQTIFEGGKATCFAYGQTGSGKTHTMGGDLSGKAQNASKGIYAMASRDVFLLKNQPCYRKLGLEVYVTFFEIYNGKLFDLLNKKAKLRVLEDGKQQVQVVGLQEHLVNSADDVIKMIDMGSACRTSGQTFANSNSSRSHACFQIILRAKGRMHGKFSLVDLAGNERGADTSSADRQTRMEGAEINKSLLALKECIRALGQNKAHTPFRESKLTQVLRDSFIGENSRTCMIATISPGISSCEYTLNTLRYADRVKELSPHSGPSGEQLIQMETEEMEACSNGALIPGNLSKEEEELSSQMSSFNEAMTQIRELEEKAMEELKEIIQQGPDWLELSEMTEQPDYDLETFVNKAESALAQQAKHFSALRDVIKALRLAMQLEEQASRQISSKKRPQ
UniProt Q02750, sequence (Q02750 whole entry, looked up): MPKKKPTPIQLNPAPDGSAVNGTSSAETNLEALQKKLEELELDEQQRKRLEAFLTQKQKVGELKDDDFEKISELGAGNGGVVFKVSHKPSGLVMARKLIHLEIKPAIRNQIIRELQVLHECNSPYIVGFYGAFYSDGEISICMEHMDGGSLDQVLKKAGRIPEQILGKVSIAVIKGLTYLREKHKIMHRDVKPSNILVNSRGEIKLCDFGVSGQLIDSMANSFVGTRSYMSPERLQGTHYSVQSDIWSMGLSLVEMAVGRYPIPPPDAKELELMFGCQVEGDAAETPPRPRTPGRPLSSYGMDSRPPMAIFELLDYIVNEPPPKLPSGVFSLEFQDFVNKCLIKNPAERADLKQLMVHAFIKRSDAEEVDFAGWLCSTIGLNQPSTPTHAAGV
UniProt P45985, sequence (P45985 whole entry, looked up): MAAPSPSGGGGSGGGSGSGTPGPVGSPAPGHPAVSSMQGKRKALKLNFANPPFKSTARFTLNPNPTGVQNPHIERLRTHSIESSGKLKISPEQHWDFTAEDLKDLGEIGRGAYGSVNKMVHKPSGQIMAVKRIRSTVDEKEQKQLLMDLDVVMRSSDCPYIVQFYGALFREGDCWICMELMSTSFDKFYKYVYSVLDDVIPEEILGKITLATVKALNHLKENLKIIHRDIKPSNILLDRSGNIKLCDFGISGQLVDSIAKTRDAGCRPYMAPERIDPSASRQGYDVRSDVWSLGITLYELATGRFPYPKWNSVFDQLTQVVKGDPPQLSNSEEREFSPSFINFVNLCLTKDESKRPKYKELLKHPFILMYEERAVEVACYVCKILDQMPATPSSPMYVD
UniProt P10620, sequence (P10620 whole entry, looked up): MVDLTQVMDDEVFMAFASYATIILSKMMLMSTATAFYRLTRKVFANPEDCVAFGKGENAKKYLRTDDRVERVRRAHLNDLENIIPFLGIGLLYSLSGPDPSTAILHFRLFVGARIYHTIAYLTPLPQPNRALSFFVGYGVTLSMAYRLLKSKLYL

| Target | log2 fold change |
| --- | --- |
| MAP1S (UniProt Q66K74) | 0.037 |
| MON2 isoform 5 (UniProt Q7Z3U7) | -0.003 |
| LRPPRC (UniProt P42704) | 0.005 |
| LBR (UniProt Q14739) | 0.048 |
| MAPK14 (UniProt Q16539) | -0.058 |
| MLST8 (UniProt Q9BVC4) | -0.045 |
| MMS19 isoform 8 (UniProt Q96T76) | 0.026 |
| KNL1 (UniProt Q8NG31) | 0.025 |
| KLC1 isoform 6 (UniProt Q07866) | -0.011 |
| MICU1 isoform 3 (UniProt Q9BPX6) | 0.044 |
| MOCS1 isoform 8 (UniProt Q9NZB8) | -0.018 |
| KLHL36 (UniProt Q8N4N3) | 0.099 |
| MAP2K4 isoform 2 (UniProt P45985) | 0.002 |
| MED17 (UniProt Q9NVC6) | 0.031 |
| MAP2K5 (UniProt Q13163) | 0.014 |
| LRWD1 (UniProt Q9UFC0) | 0.03 |
| MCMBP (UniProt Q9BTE3) | 0.015 |
| MRPL15 (UniProt Q9P015) | 0.023 |
| MAST4 (UniProt O15021) | -0.015 |

| Target | log2 fold change |
| --- | --- |
| MBLAC2 (UniProt Q68D91) | 0.016 |
| KNSTRN (UniProt Q9Y448) | -0.03 |
| MACROD1 (UniProt Q9BQ69) | 0.002 |
| MAPK9 (UniProt P45984) | -0.031 |
| LRRC40 (UniProt Q9H9A6) | 0.021 |
| MRPL10 isoform 2 (UniProt Q7Z7H8) | 0.068 |
| MICB, A0A140T979 | 0.096 |
| LIG3 (UniProt P49916) | 0.009 |
| MAPKAPK3 (UniProt Q16644) | -0.014 |
| KIF2C (UniProt Q99661) | 0.02 |
| LRCH3 (UniProt Q96II8) | -0.047 |
| LYAR (UniProt Q9NX58) | -0.039 |
| MGST1 (UniProt P10620) | -0.013 |
| KLC4 isoform 3 (UniProt Q9NSK0) | 0.003 |
| MAPKAPK5 (UniProt Q8IW41) | -0.068 |
| MED10 (UniProt Q9BTT4) | -0.015 |
| LPIN1 isoform 7 (UniProt Q14693) | 0.028 |
| KIF21A isoform 5 (UniProt Q7Z4S6) | 0.017 |
| MAP2K1 (UniProt Q02750) | 0.015 |
